Screening data as filed in PubChem BioAssay.
MITF act – MITF TRPM1 promoter activation in melanoma cells; SK-MEL-5 TRPM1-promoter luciferase, 24 h; % of positive control, neutral wells = 0; activation, % at 12.5 µM; 300,000 tested, 0.75% active;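 active means mean activation of at least 80% with every replicate also reaching 80%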;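 further: 0% = neutral control wells and 100% = parthenolide positive control wells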
HSF1 inhib – HSF1 inhibition | NIH3T3-HGL HSE-luciferase, MG132-induced, luminescence 8 h; hits give low values | activity change, negative = inhibition, % at 7.5 µM (by protocol) | 300,000 tested, 0.77% active;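 active means more than half of replicate wells show activity change below -50%, luminescence cut by over half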;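 further: luciferase reports HSF-1 transcriptional activity via heat shock element; 0% = median of DMSO wells and -100% = zero luminescence signal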
HSF-1 act – increases HSF-1 driven luciferase reporter signal | NIH3T3-HGL HSF-1 luciferase reporter, MG132, 8 h; 100% = twice DMSO control signal | activation, % at 9 µM | 300,000 tested, 1.7% active;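 active means mean replicate activation of at least 50% with a set share of replicates each reaching 50%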;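 further: 0% = median of the neutral control wells and 100% = twice that signal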
esBAF inh – SWI/SNF esBAF complex inhibition | mouse ES cells, Bmi1-luciferase knock-in reporter, 24 h; 100% = twice the neutral-well signal | reporter increase, % at 12.5 µM | 350,000 tested, 2% active | AID 602393; in the data active means activation above about 40%;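 further: 0% = median of the plate's neutral control wells and 100% = double that signal; a rise in the Bmi1 reporter signal indicates esBAF inhibition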
Wnt bcat act – Wnt/beta-catenin pathway activation | Wnt/beta-catenin reporter cell assay, activator, plate reader | activation, % at 9.35 µM | 300,000 tested, 1.2% active | AID 743398; in the data active means activation above about 30%, passing the limit was not always enough;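 further: 0% = neutral control wells and 100% = positive control wells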
* hit, by the source's call; ? = inconclusive; / = not tested or not shown. In the library only some 3.8% were active in any assay of this set; here they are far more common.

SMILES	MITF act	HSF1 inhib	HSF-1 act	esBAF inh	Wnt bcat act
Clc1ccc(OCCn2c(-c3ccco3)nc3ccccc32)cc1	/	80	137*	-2	-7
CCCN1C[C@H](C)[C@H](OC)CN(C)C(=O)c2ccc(NC(=O)C3CCC3)cc2OC[C@H]1C	/	/	/	1	/
Fc1ccccc1CSCc1nc2ccccc2[nH]1	90*	19	24	64*	2
Cc1csc(Nc2ccc(Cl)cc2)n1	78	0	1	76*	11
O=C(Nc1ccc(S(=O)(=O)N2CCOCC2)cc1)c1cc([N+](=O)[O-])ccc1Cl	7	43	?	1	-1
O=C(Cc1ccccc1)NNc1ccc2ccccc2c1	-9	-63*	-67	/	1
O=C(C[C@H]1CC[C@@H](NC(=O)CN2CCOCC2)[C@@H](CO)O1)NCc1cccc(F)c1	/	/	/	2	/
C[C@@H]1CN([C@@H](C)CO)C(=O)Cc2cc(NS(C)(=O)=O)ccc2O[C@H]1CN(C)S(C)(=O)=O	/	/	/	0	/
Cc1noc(NS(=O)(=O)c2ccc(N3Cc4ccccc4C3=O)cc2)c1C	7	-85*	-89	7	/
O=C(N/N=C/c1ccc(F)cc1)c1ccc(OCc2ccccc2)cc1	9	-75*	-82	6	0
CN(C)C(=O)C[C@H]1C[C@H]2c3cc(NC(=O)c4ccc5c(c4)OCO5)ccc3O[C@H]2[C@@H](CO)O1	/	/	/	14	/
COc1ccc(S(=O)(=O)N(C)C[C@@H]2Oc3c(NC(=O)C4CCCCC4)cccc3C(=O)N([C@@H](C)CO)C[C@H]2C)cc1	/	/	/	5	/
Cc1ccc(SCC(=O)Nc2nccs2)cc1	58	4	18	24*	0
N/C(=N\OC(=O)c1ccccc1Cl)c1cccnc1	31	16	47	22	/
CN(C)CCNC(=O)/C(=C/c1ccc(-c2cccc(Cl)c2)o1)NC(=O)c1ccccc1	-10	24	66*	/	/
Cc1ccc(N=C(NOCc2ccc(Cl)cc2Cl)c2nonc2N)c(C)c1	-2	19	59*	/	-6
C[C@@H]1CN([C@H](C)CO)C(=O)c2cc(NC(=O)C3CCCCC3)ccc2O[C@@H]1CN(C)Cc1ccc(Oc2ccccc2)cc1	/	/	/	1	/
O=C(Nc1cc(F)c(Br)cc1F)c1ccc(Cl)cc1	75	13	26	/	49*
O=C(Cc1csc(NC(=O)Nc2ccc(Cl)cc2)n1)NCc1cccnc1	43	20	34	45*	12
Cc1cc(-c2n[nH]c(=S)n2/N=C/C=C/c2ccccc2)n[nH]1	-5	14	57*	/	-5
Brc1ccc(OCc2nnnn2-c2ccccc2)cc1	11	6	3	/	-2
O=C(C[C@@H]1C[C@H]2c3cc(NC(=O)C4CCOCC4)ccc3O[C@H]2[C@H](CO)O1)NC1CCCCC1	/	/	/	0	/
CCC(=O)O[C@]1(C(=O)SCF)[C@H](C)C[C@H]2[C@@H]3C[C@H](F)C4=CC(=O)C=C[C@]4(C)[C@@]3(F)[C@@H](O)C[C@@]21C	/	-53*	-62	/	/
CC(=O)COc1ccc2c3c(c(=O)oc2c1C)CCCCC3	72	14	30	45*	/
C[C@@H]1CN([C@H](C)CO)S(=O)(=O)c2ccc(/C=C/c3ccccc3)cc2O[C@@H]1CN(C)C(=O)c1cccnc1	/	/	/	3	/
SMILES	MITF act	HSF1 inhib	HSF-1 act	esBAF inh	Wnt bcat act
O=C(N/N=C/c1ccc2c(c1)OCO2)c1ccc2c(c1)OCCO2	44	-55*	-60	/	17
CCC(C)Sc1nnc(NC(=O)c2ccco2)s1 (configuration not stated)	/	7	9	50*	24
COc1ccccc1NC(=S)Nc1ccccn1	3	11	38	/	/
C[C@H]1CN([C@@H](C)CO)C(=O)Cc2cc(NC(=O)NC3CCCCC3)ccc2O[C@H]1CN(C)Cc1ccc(C(=O)O)cc1	/	/	/	2	/
COc1ccc(NC(=S)N(CCc2ccc(OC)c(OC)c2)Cc2ccccn2)cc1	-10	8	25	1	0
C[C@@H]1CN([C@@H](C)CO)C(=O)c2cc(NC(=O)C3CC3)ccc2O[C@H]1CN(C)Cc1ccccc1	/	/	/	3	/
Cc1ccc(C)c(S(=O)(=O)NC(C)C(=O)Nc2ccc(-c3nc4ccccc4s3)cc2)c1 (configuration not stated)	50	-5	0	52*	13
Cc1cccc2c(N=Nc3ccccc3)c(O)[nH]c12	65	26	61*	/	45*
O=C(NC(=S)Nc1nc(-c2ccccc2)cs1)c1ccco1	2	12	24	-2	8
O=C(NNc1nc2ccc(F)cc2s1)c1cccc(F)c1	-2	28	42	27	3
COC(=O)c1c(-c2ccc(SC)cc2)sc2ccccc12	55	/	/	70*	22
O=C1CC(c2ccco2)CC(O)=C1C=Nc1ccc(Br)cc1 (configuration not stated)	2	44	42	12	/
COc1cccc(CNc2cnc3ccccc3c2)c1O	48	84	73*	?	/
Cc1noc(C)c1S(=O)(=O)Nc1ccc2c(c1)C(=O)N([C@@H](C)CO)C[C@@H](C)[C@@H](CN(C)S(=O)(=O)c1ccc(Cl)cc1)OCCCC[C@H](C)O2	/	/	/	3	/
C[C@@H]1CN([C@H](C)CO)C(=O)Cc2cc(NS(=O)(=O)c3cccs3)ccc2O[C@@H]1CN(C)S(C)(=O)=O	/	/	/	-5	/
Cc1ccccc1-c1cnc2c(c1)C(=O)N([C@H](C)CO)C[C@H](C)[C@H](CN(C)C(=O)c1ccncc1)O2	/	/	/	-7	/
Nc1nonc1-n1nnc(C(=O)N/N=C/c2ccc(Br)cc2)c1CSC1=NCCS1	5	7	11	/	-5
O=C(/C=C/c1ccc(Cl)cc1Cl)N(Cc1ccc(Cl)cc1)C1CCS(=O)(=O)C1 (configuration not stated)	-12	8	27	/	-10
Cc1ccc(S(=O)(=O)CCC(=O)Nc2ccc(Br)cc2)cc1	3	-67*	-73	-18	1
Nc1cccc2c1C(=O)N(C(=O)/C=C/c1cccc(Br)c1)C2=O	-27	130	106*	5	1
COc1ccc(Nc2nc(OC)nc(N3CCOCC3)n2)cc1	0	0	-6	-11	0
COCC(=O)Nc1ccc2c(c1)[C@@H]1C[C@@H](CC(=O)NCc3cccc(F)c3)O[C@@H](CO)[C@@H]1O2	/	/	/	3	/
CCc1ccc(NC(=O)CCS(=O)(=O)c2ccc(Br)cc2)cc1	16	2	6	6	1
O=C(OC1CCCCC1)c1ccc(NC(=O)c2ccco2)cc1	55	-1	-5	60*	-3
